Shown are actives, neighbours in structure and some others; about 7.3% of the full set was active somewhere.
Luc counter – Kinase-Glo luciferase inhibition (counter-screen) | Kinase-Glo luciferase, ATP luminescence, 8 min | Potency, µM (highest dose often 38.3 µM), for inactives: at the top dose activity change, negative = inhibition, hits mostly inhibitors | 200,000 tested, 0.28% active; also: % is scaled to controls: 0 for no effect and ±100 for the full control effect; nearly all actives have a fitted effect of over 60% in size
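Substrate mix (final 50 mM imidazole pH 7.2, 50 mM KCl, 7 mM MgCl2, 10 uM ATP, 0.01% Tween 20, 0.05% BSA) plus pin-tool compound, then Kinase-Glo detection mix; 8 min ambient, luminescence read.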
Rab9 promoter act – Rab9 promoter activation | Huh7 Rab9 promoter-luciferase reporter, luminescence, 24 h | Potency, µM (series often up to 9.22 µM), without a hit: top-dose activation, negative = inhibition, most hits filed as activators | 320,000 tested, 2.8% active | AID 485297; also: % of control where 0% means no effect; nearly all actives have a fitted effect of over 60% in size
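Steps: seed 1500 Huh7 Rab9-luc cells per well, rest 2 h at 37 °C; add compound in DMSO; incubate 24 h; add luciferase reagent, 10 min ambient; read luminescence.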
ELG1 genotoxic – inducers of genotoxicity in HEK293T ELG1-luciferase cells. HEK293T ELG1-luciferase reporter, luminescence, 16 h. Potency, µM (top dose mostly 46 µM), for the others: at the top dose activity change, positive = activation, hits mostly activators. 330,000 tested, 1.3% active. AID 504466; also: % of control where 0% means no effect; nearly all actives have a fitted effect of over 60% in size
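HEK293T cells expressing luciferase-tagged ELG1 were exposed to compound or DMSO vehicle for 16 hr at 37 °C and 5% CO2. Luciferase activity was then measured with ONE-Glo after 30 min at room temperature.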
SMN2 splice enh – enhancers of SMN2 splice variant expression. 210,000 tested, 2.8% active. Potency, µM (titrated, usually from 46.1 µM), without a hit: at the highest dose activity change, positive = activation, most hits filed as activators. HEK293 SMN2-luciferase splicing reporter, luminescence, 30-36 h; also: % of control where 0% means no effect; nearly all actives have a fitted effect of over 55% in size
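HEK293 cells carry an SMN2 minigene-luciferase reporter in which exon 7 inclusion puts luciferase in frame. Cells were seeded at 2000 cells/well, attached for 10-12 hours, then exposed to compounds for 30-36 hours at 37C before ONE-Glo luminescence.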
NPC1 prom act – activates the NPC1 promoter; AID 485313; 320,000 tested, 2.4% active; Potency, µM (highest dose often 9.22 µM), for the others: at the top dose activation, usual class: activators; Huh7 NPC1 promoter luciferase reporter, 24 h; also: % of control where 0% means no effect; nearly all actives have a fitted effect of over 60% in size
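In 1536-well qHTS, Huh7 cells harboring an NPC1 promoter–luciferase construct received compound for 24 h; activation was quantified by luminescence following luciferase reagent addition.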
FLuc counter – firefly luciferase modulation, counter-screen for miR-21 project. P08659. purified FLuc, Km substrates, luminescence inhibition. Potency, µM (doses to about 57.5 µM), for the others: at the top dose activity change, negative = inhibition, hits mostly inhibitors. 360,000 tested, 6.9% active. AID 588342;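 also: plate controls were vehicle for no effect and reference inhibitor for full effect; nearly all actives have a fitted effect of over 55% in size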
Target sequence (P08659 whole entry, looked up): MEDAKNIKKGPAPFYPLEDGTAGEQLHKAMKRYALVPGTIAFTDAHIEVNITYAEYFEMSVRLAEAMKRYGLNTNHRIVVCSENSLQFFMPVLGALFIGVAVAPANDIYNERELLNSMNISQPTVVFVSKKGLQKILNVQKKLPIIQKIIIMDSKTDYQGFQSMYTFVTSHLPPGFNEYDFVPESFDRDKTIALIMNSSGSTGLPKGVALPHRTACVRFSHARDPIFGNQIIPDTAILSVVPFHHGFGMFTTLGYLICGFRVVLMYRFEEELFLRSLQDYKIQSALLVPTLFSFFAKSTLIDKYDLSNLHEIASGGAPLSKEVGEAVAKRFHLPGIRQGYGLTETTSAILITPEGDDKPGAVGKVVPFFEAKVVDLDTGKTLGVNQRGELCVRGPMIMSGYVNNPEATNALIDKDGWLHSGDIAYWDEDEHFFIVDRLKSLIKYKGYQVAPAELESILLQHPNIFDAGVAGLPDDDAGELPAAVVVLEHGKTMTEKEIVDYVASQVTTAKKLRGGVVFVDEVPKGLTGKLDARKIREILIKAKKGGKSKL
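Purified P. pyralis luciferase (10nM final) with 10uM D-luciferin and 10uM ATP (Km levels) in 50mM Tris acetate pH 7.5, 10mM Mg acetate, 0.01% Tween-20, 0.05% BSA; qHTS 6-point titration, ~60 µM downward; luminescence read.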
* hit, by the source's call; ? = inconclusive; nt = not tested or not shown. Calls follow the shape of the dose curve; as a rule, active = well fitted curve in the direction sought with a large enough effect; inconclusive = small, poorly fitted or top-dose-only effect, or another doubt; inactive = no such curve, though single readings can be large; an effect the other way counts as inactive or inconclusive. Potency is read from the fitted curve at half-maximal effect.

SMILES	Luc counter	Rab9 promoter act	ELG1 genotoxic	SMN2 splice enh	NPC1 prom act	FLuc counter
CCOc1ccc(NC(=O)c2nnn(CC(=O)Nc3ccccc3OC)c2N)cc1	-2%	19%	6%	-1%	18%	2.7µM*
Cc1cccc(NCCC(=O)c2ccc([N+](=O)[O-])cc2)c1C	-2%	20%	-5%	16%	0%	-3%
CC(=O)Nc1ccc(NC(=O)C/C(C)=N/NC(=O)c2cccc3ccccc23)cc1	nt	-6%	1%	nt	-11%	15µM*
CC(=O)Oc1cccc(C(=O)Nc2ccc3c(c2)C(=O)N(CC2CCCO2)C3=O)c1 (stereo unspecified)	nt	3%	3%	nt	22%	?
NS(=O)(=O)c1cc(C(=O)NCCc2ccccn2)ccc1Cl	nt	-5%	5%	nt	-7%	5%
Cn1cnnc1SCC(=O)Nc1ccc(N2CCCCC2)cc1	nt	15%	8%	nt	17%	13µM*
O=C(Nc1cccc(C(F)(F)F)c1)c1c(O)c2ccccc2[nH]c1=O	nt	7%	-1%	nt	0%	-10%
Cc1[nH]c2ccccc2c1/C=N/NC(=O)CNC(=O)c1cccs1	nt	1%	-6%	nt	2%	4%
COc1ccc2c(C)cc(SCC(=O)N(C)C3CCS(=O)(=O)C3)nc2c1 (stereo unspecified)	1%	-1%	0%	8%	0%	2%
CC(=O)c1ccc(N2CCN(C(=O)c3cc(-c4ccncc4)nc4ccc(Br)cc34)CC2)cc1	nt	2%	-10%	nt	2%	?
NNC(=O)c1cn2ccccc2n1	-6%	3%	4%	2%	3%	-8%
c1ccc(-c2ccc(-n3ccnc3)cc2)cc1	nt	12%	?	nt	25%	24µM*
Cc1c2c(=O)n(-c3nc4ccccc4s3)nc-2cc(O)n1Cc1ccccc1	nt	-16%	-1%	nt	-5%	6.7µM*
Cc1ccc(-n2ncc(N(C)C)c(Cl)c2=O)cc1	-16%	1.1µM*	?	?	0.4µM*	5.4µM*
COc1ccc(-c2nc3nc(C)cc(=O)n3[nH]2)cc1	-8%	18%	3%	1%	-3%	17µM*
CCc1ccc(C(=O)COC(=O)c2cccc(N3C(=O)c4c(C)nc5ccccc5c4C3=O)c2)cc1	0%	26%	0%	-18%	?	1.7µM*
S=c1[nH]nc(C2CCCCC2)n1/N=C/c1ccccc1Cl	nt	1%	-1%	nt	1%	-9%
Cc1cc(/C=C(/C#N)C(=O)Nc2ccccc2)c(C)n1-c1cccnc1	-19%	4µM*	1%	1%	?	1.5µM*
Cc1ccc2nc(-c3ccc(-c4ccccn4)s3)cn2c1	nt	0.4µM*	1.6µM*	nt	0.45µM*	0.19µM*
Cc1ccc(-c2nnc(N(C)C(=O)c3cccnc3)s2)cn1	-1%	-5%	7%	13%	1%	-2%
COc1ccc(C(=O)COC(=O)CN2C(=O)C3C4C=CC(C4)C3C2=O)cc1 (stereo unspecified)	-1%	-3%	2%	?	-2%	1%
CCOc1ccc(NC(=O)C(=O)N/N=C\c2ccc(CNS(=O)(=O)c3ccccc3)o2)cc1	0%	1%	9%	3%	1%	3%
COc1ccc(C(=O)COC(=O)C2COc3ccccc3O2)cc1F (stereo unspecified)	nt	nt	1%	nt	nt	nt
COCc1nc2oc3ccc(F)cc3c(=O)c2cc1C(=O)OC	nt	?	?	nt	2.8µM*	?
CCC(=O)Nc1ccc2c(c1)ncn2-c1ccccc1	-1%	?	?	?	?	15µM*
SMILES	Luc counter	Rab9 promoter act	ELG1 genotoxic	SMN2 splice enh	NPC1 prom act	FLuc counter
CCn1c(SCC(=O)c2ccc(O)c(O)c2)nnc1-c1ccccc1	-1%	-8%	21µM*	?	-2%	?
CCOc1cc(/C=C2\C(=O)NN(c3ccccc3)C2=O)cc([N+](=O)[O-])c1O	-3%	1%	18%	23%	-2%	17µM*
Cc1c(/C=N/NC(=O)c2cccs2)c2ccccc2n1Cc1ccccc1Cl	nt	21%	-2%	nt	17%	8.5µM*
Cc1ccc(S(=O)(=O)NC(=O)Nc2ccc(F)c(F)c2)cc1	nt	-3%	0%	nt	-3%	-2%
Cc1cc(C)cc(-n2c(C)cc(/C=N/NC(=O)CN(c3c(C)cccc3C)S(C)(=O)=O)c2C)c1	19%	-35%	-2%	17%	-1%	0%
COCCNC(=O)/C(C#N)=C/c1ccc2c(c1)OCO2	-9%	17%	13%	nt	3%	?
Cc1c(C(=O)OC2CCC(C)CC2)[nH]c2c1C(=O)CCC2 (stereo unspecified)	4%	0.45µM*	2.6µM*	2.5µM*	0.5µM*	4.3µM*
Cc1cc(C)cc(NC(=O)c2ccc(NC(=O)C3C4CC5OC(=O)C3C5C4)cc2)c1 (stereo unspecified)	-2%	-2%	-2%	-25%	-1%	-10%
CCOC(=O)c1ccc(Nc2nc(=O)c3cccnc3s2)cc1	-2%	4.5µM*	5%	10µM*	3.5µM*	?
COc1cccc(/C=N/N2CCOCC2)c1O	nt	?	?	nt	30%	6.7µM*
COC(=O)c1c(NC(=O)CC2Sc3ccc(C(F)(F)F)cc3NC2=O)sc(C)c1C (stereo unspecified)	1%	-1%	2%	3%	-4%	2%
c1ccc(COc2ccc(OCCN3CCCC3)cc2)cc1	1%	21%	5%	-2%	23%	?
CC(/C=C/c1ccccc1F)=N\NC(=O)c1cccc(F)c1	0%	?	8%	26%	30%	?
Cc1cc(Oc2ncccc2[N+](=O)[O-])c2cc(Cl)ccc2n1	nt	-7%	-7%	nt	-3%	3%
Cc1ccc(-c2nnc(Nc3ccc(C(=O)N(C)C)cc3)c3ccccc23)cc1S(=O)(=O)NCC1CCCO1 (stereo unspecified)	-2%	15%	-5%	5%	2%	11µM*
O=C(CNC(=O)c1ccccn1)N/N=C/c1ccccc1	-1%	-1%	1%	7%	-2%	?
COc1ccc(-c2nnc(N(C)C(=O)c3cccnc3)s2)cc1	-1%	?	?	16%	?	13µM*
COC(=O)c1sc(-c2ccc(Cl)cc2)cc1NC(=O)CSCC(=O)O	nt	1%	0%	nt	-1%	13µM*
CC(C)(C)c1csc(N/N=C/c2ccc(O)cc2)n1	nt	?	?	nt	29%	21µM*
CC1=C(C(=O)Nc2cccc([N+](=O)[O-])c2)C2(CCC(C)CC2)OC1=O (stereo unspecified)	4%	-1%	-3%	-14%	-8%	-7%
Nc1cc2nn(-c3ccccc3)nc2cc1Cl	-26%	19%	24%	3.2µM*	6%	1.3µM*
CCOc1ccc(C(=O)N2CCN(Cc3cc(=O)n4nc(-c5cccc(OC)c5)sc4n3)CC2)cc1	nt	nt	nt	nt	nt	0%
COc1cccc(NC(=O)CSc2nc3n[nH]c(C)c3c(=N)n2-c2cccc(OC)c2)c1	-4%	-1%	-7%	13%	1%	2%
COc1cccc(/C=N/NC(=O)c2ccc([N+](=O)[O-])cc2Cl)c1O	3%	-28%	7%	-72%	-32%	19µM*
CCC(=O)NC(c1cc(Cl)c2cccnc2c1O)C1CC1 (stereo unspecified)	nt	-34%	9%	nt	-33%	1%
O/C(=C\c1ccc2ccccc2n1)c1ccc(O)cc1O	-19%	2.2µM*	2.6µM*	8.9µM*	1.1µM*	1.5µM*
